# Data: PubChem BioAssay (NCATS)
# Several values for one entry are separate records, joined by “and”; a condition that tells them apart may be missing. Equal values may be shown once. Unmarked numbers belong to inactive results. Records with an inconclusive call do not appear. A call without a number means that no potency is given here. Activity calls are given as the source filed them. Unless noted, the call rests on the fitted dose curve; in most records, active means well fitted curve in the direction sought with a large enough effect; inconclusive means small, poorly fitted or top-dose-only effect, or another doubt; inactive means no such curve, though single readings can be large; an effect the other way counts as inactive or inconclusive.
# Legend:
# [1] = MultiTox-Fluor Cytotoxicity Assay - LYMP1-001 - Live Cells (AID 947)
# [2] = MultiTox-Fluor Cytotoxicity Assay - LYMP1-002 - Dead Cells (AID 960); further: nearly all actives have a fitted effect of over 60% in size
# Procedure, shortened: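 Dead-cell fluorescence (Ex/Em 485/520) after 16 h compound exposure at 37 C of LYMP1-002 lymphoblastoid cells in complete medium; AC50 by Hill equation, with data scaled between DMSO and 15 uM tetraoctylammonium bromide.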
# [3] = Cell Viability - LYMP2-009 (AID 968);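 further: series mostly up to about 92 µM; cells exposed to compound for 24 h at 37 °C; nearly all actives have a fitted effect of over 55% in size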
# [4] = Cell Viability - LYMP2-012 (AID 982);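 further: cellular ATP by luciferase luminescence where a drop means cytotoxicity; cells exposed to compound for one day before reading; nearly all actives have a fitted effect of over 55% in size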
# [5] = biological target: Estrogen receptor (Homo sapiens) (UniProt P03372); experiment: qHTS assay for small molecule antagonists of estrogen receptor alpha signaling (AID 588513; active means well fitted curve in the direction sought with a large enough effect in the signal ratio, with a control signal flat, not every such curve was filed as active; the % refers to the signal ratio)
# Estrogen receptor (Homo sapiens), sequence (P03372 whole entry, looked up): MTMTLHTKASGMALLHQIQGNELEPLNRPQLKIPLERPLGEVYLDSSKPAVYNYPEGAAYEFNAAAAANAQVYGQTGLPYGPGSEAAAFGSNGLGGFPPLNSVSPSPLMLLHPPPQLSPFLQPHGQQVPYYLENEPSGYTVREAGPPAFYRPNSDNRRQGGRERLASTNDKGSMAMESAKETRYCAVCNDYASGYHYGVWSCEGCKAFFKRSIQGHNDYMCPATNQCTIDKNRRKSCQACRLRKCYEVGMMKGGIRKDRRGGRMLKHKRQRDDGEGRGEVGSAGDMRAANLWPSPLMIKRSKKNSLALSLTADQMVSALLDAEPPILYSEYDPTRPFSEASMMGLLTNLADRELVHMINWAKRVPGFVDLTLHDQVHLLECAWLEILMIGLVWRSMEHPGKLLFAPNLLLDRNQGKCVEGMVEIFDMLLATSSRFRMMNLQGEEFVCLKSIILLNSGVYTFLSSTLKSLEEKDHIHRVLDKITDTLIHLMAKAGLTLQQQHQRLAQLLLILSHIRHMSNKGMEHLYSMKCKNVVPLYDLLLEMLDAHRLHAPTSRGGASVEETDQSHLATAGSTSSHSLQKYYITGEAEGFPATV
# Procedure, shortened: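 Beta-lactamase reporter, antagonist mode, HEK 293 GripTite cells; 0.5nM E2 stimulus, 18 h, 37 C; CCF4 dye 2 h RT; fluorescence. IC50 and efficacy from Hill fits, normalized to E2 and DMSO.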
# [6] = biological target: Estrogen receptor (Homo sapiens) (UniProt P03372); experiment: qHTS assay for small molecule agonists of estrogen receptor alpha signaling (AID 588514; calls by dose curve; further: nearly all actives have a fitted effect of over 70% in size; further: potency means the concentration at half of the fitted maximal effect)
# Procedure, shortened: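 EC50 and efficacy came from Hill fits of beta-lactamase reporter signal (CCF4 dye, 2 h at room temperature) scaled between DMSO and 20 nM 17-beta-estradiol. Agonist mode: HEK293 ER-alpha-UAS-bla cells in charcoal/dextran-stripped serum medium, 18 h compound exposure at 37 C.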
# [7] = biological target: Peroxisome proliferator-activated receptor delta (Homo sapiens) (UniProt Q03181); experiment: qHTS assay for small molecule agonists of peroxisome proliferator-activated receptor delta signaling (AID 588534; calls by dose curve)
# Peroxisome proliferator-activated receptor delta (Homo sapiens), sequence (Q03181 whole entry, looked up): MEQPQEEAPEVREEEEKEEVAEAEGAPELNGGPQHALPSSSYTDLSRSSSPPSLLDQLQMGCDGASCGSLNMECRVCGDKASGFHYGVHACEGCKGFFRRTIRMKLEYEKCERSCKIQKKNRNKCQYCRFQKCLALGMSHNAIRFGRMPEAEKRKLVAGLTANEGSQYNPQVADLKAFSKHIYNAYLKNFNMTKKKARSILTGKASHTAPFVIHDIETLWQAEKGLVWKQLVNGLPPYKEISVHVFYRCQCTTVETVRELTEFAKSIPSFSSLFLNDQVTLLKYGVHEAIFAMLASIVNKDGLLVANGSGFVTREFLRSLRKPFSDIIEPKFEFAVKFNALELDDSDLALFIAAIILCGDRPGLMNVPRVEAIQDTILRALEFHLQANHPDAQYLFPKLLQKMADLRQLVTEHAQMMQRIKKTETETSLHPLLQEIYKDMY
# Procedure, shortened: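 Agonist-mode beta-lactamase reporter readout (CCF4 dye, 2 h at RT) after 18 h at 37 °C exposure to a titration; Hill-equation fitting gave EC50 and maximal response.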
# [8] = biological target: Vitamin D3 receptor (Homo sapiens) (UniProt P11473); experiment: qHTS assay for small molecule antagonists of vitamin D receptor signaling (AID 588541; calls by dose curve;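 further: receptor activated by calcitriol during compound treatment; series mostly up to about 77 µM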)
# Vitamin D3 receptor (Homo sapiens), sequence (P11473 whole entry, looked up): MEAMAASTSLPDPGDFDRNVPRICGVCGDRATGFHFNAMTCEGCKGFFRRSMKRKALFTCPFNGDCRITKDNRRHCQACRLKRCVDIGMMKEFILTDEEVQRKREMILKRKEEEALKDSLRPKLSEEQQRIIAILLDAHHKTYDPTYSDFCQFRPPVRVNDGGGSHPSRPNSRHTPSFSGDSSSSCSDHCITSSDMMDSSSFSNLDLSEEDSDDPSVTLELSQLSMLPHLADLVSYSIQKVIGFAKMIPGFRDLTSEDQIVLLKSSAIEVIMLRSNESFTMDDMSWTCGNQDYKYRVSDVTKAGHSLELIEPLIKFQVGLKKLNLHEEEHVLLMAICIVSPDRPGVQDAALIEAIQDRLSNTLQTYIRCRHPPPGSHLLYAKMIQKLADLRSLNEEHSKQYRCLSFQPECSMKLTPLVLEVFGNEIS
# Procedure, shortened: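 VDR-UAS-bla HEK293T cells (2000/well, 2% charcoal-stripped FBS) were treated with titrated compounds plus 1-alpha,25-dihydroxyvitamin D3 (50 nM or 3 nM final) for 16 h at 37 C. CCF4 beta-lactamase fluorescence was read; Hill fits gave IC50.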
# [9] = biological target: Vitamin D3 receptor (Homo sapiens) (UniProt P11473); experiment: qHTS assay for small molecule agonists of vitamin D receptor signaling (AID 588543; calls by dose curve)
# Procedure, shortened: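 β-lactamase reporter, VDR-UAS-bla HEK293T, agonist mode. Cells plated 5 h at 37 °C, compound titration 16 h at 37 °C, CCF4 dye 2 h RT, ratio 460/530 nm. Hill fit → EC50, efficacy vs 50 nM 1α,25-(OH)2D3.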
# [10] = biological target: Voltage-gated inwardly rectifying potassium channel KCNH2 (Homo sapiens) (UniProt Q12809); experiment: qHTS Assay for Small Molecule Inhibitors of the Human hERG Channel Activity (AID 588834);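 further: top concentration of the series differs between compounds; lower thallium flux fluorescence means stronger hERG block; nearly all actives have a fitted effect of over 50% in size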
# Voltage-gated inwardly rectifying potassium channel KCNH2 (Homo sapiens), sequence (Q12809 whole entry, looked up): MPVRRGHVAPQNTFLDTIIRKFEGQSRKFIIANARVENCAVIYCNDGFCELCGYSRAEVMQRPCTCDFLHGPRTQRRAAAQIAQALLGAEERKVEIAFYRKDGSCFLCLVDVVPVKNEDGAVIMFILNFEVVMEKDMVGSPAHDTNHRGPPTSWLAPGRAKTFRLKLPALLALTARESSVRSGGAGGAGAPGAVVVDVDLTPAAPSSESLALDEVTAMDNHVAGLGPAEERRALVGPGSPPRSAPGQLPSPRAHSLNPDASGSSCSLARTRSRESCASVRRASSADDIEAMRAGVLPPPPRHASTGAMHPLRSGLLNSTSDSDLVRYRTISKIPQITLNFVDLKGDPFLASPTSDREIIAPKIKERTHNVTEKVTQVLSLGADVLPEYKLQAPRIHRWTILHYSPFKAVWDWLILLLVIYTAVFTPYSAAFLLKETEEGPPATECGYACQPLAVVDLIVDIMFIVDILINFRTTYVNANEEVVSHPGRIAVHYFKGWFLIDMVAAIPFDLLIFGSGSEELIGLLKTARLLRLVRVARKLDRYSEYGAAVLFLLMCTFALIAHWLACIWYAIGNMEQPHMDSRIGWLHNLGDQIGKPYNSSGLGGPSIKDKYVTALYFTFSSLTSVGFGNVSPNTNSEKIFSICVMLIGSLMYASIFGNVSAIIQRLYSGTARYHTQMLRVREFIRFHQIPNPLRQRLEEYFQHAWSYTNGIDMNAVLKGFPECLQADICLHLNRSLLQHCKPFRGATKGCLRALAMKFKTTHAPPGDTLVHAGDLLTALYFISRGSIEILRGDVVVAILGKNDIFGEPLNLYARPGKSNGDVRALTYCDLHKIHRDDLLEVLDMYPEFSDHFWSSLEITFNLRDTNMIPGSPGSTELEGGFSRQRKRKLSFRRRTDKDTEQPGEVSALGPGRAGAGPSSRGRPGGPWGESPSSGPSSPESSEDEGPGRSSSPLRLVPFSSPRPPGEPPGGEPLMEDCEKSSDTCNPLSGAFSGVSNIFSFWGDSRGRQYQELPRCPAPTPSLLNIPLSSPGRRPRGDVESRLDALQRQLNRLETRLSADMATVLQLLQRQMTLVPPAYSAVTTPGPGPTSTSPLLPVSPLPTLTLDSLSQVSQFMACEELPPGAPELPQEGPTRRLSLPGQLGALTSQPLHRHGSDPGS
# Procedure, shortened: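 Thallium-flux (FluxOR) read-out on FDSS: fluorescence read 10 s before and 2 min after stimulation buffer. hERG-BacMam-transduced U2OS cells, compound exposure about 10 min. AC50 by standard Hill equation.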
# [11] = qHTS assay for small molecule activators of the p53 signaling pathway (AID 651743; active means well fitted activation curve with a large enough effect in the signal ratio, not every such curve was filed as active; the % refers to the signal ratio; further: series mostly up to about 92 µM); conditions: HCT-116 p53RE-bla, beta-lactamase FRET ratio, 16 h; activation: active compounds read high
# Procedure, shortened: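 Agonist-mode quantitative HTS in HCT-116 cells carrying a p53-response-element beta-lactamase reporter; 16 h compound treatment at 37 C, then FRET substrate loading for 2 h at room temperature and fluorescence read.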
# [12] = qHTS assay for small molecule disruptors of the mitochondrial membrane potential - 1 hr assay (AID 651754; calls by dose curve; further: nearly all actives have a fitted effect of over 35% in size)
# Procedure, shortened: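 Mitochondrial potential in living HepG2 cells after 1 hr compound treatment at 37C was read with Mito-MPS dye added for a further 30 min. Red aggregate and green monomer fluorescence were measured; loss of potential leaves dye as cytoplasmic monomers.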
# [13] = qHTS assay for environmental chemicals that activate the Aryl hydrocarbon Receptor (AhR) signaling pathway (AID 651777); conditions: 1A2-DRE human hepatoma cells, luciferase, 24 h; activation: active compounds read high; further: nearly all actives have a fitted effect of over 15% in size
# Procedure, shortened: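 Luminescence read-out: One-Glo added for 30 min at RT after 24 hr compound treatment (37 C, 5% CO2) of human hepatoma cells expressing a DRE/CYP1A2 promoter–luciferase reporter; increased signal indicates AhR activation.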
# [14] = biological target: Nuclear receptor ROR-gamma (Homo sapiens) (UniProt P51449); experiment: qHTS assay for small molecule antagonists of the retinoid-related orphan receptor gamma (ROR-gamma) signaling pathway (AID 651802);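 further: CHO cells with doxycycline-induced ROR-gamma expression; luciferase reporter luminescence driven by ROR response element; series mostly up to about 92 µM; nearly all actives have a fitted effect of over 60% in size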
# Nuclear receptor ROR-gamma (Homo sapiens), sequence (P51449 whole entry, looked up): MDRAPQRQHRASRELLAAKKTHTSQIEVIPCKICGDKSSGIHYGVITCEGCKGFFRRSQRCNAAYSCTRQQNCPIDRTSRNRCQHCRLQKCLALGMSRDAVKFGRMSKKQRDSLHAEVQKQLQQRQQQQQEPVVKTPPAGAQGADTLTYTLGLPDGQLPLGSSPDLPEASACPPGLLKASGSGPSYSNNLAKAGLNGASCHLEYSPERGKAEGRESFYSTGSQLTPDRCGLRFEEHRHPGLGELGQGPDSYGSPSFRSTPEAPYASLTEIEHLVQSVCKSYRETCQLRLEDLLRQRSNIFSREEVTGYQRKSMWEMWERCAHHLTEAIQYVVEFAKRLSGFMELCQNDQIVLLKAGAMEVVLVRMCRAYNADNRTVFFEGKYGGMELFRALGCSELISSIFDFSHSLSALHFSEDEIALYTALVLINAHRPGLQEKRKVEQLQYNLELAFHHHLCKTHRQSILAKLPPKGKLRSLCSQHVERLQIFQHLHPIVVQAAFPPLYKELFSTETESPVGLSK
# Procedure, shortened: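 Luminescence (One-Glo, 30 min RT) measured 16 h after compound addition and doxycycline induction at 37C. Reporter: RORE-luciferase under TET-inducible ROR-gamma in CHO cells.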
# [15] = biological target: Nuclear receptor subfamily 1 group I member 2 (Rattus norvegicus) (UniProt Q9R1A7); experiment: qHTS assay for small molecule activators of the rat pregnane X receptor (rPXR) signaling pathway (AID 651751; call rule not given here); conditions: rPXR reporter cells, luciferase (One-Glo), 24 h
# Nuclear receptor subfamily 1 group I member 2 (Rattus norvegicus), sequence (Q9R1A7 whole entry, looked up): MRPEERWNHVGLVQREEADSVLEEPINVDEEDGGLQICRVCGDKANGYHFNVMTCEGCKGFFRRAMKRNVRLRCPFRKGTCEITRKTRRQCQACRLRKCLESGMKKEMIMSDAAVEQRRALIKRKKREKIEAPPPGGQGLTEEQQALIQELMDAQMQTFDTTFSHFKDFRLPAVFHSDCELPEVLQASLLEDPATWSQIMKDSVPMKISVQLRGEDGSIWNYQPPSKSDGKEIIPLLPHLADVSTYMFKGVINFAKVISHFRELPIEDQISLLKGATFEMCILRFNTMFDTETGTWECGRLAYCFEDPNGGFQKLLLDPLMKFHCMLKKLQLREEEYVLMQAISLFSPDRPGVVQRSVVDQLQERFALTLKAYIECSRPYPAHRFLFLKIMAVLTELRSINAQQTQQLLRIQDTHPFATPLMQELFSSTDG
# [16] = qHTS assay for small molecule activators of the human pregnane X receptor (PXR) signaling pathway (AID 720659; call rule not given here)
# [17] = biological target: Mitogen-activated protein kinase 10 (Mus musculus) (UniProt Q61831); experiment: JNK3 AlphaScreen Assay (AID 530; active means well fitted curve in either direction with a large enough effect, not every such curve was filed as active;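 further: kinase came from lysate of stimulated human HepG2 cells; signal reports phosphorylation of biotinylated GST-cJun 1-79 at Ser73 with 10 µM ATP; series mostly up to about 57 µM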)
# Procedure, shortened: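 Phosphorylation of biotinylated GST-cJun(1-79) at Ser73 is measured by AlphaScreen proximity luminescence. Enzyme is JNK3 in HepG2 lysates activated with interleukin-1beta and tumor necrosis factor alpha; ATP is 10 uM final.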
# [18] = biological target: Cytochrome P450 3A4 (Homo sapiens) (UniProt P08684); experiment: qHTS Assay for Inhibitors and Substrates of Cytochrome P450 3A4 (AID 884); further: series mostly up to about 57 µM; nearly all actives have a fitted effect of over 50% in size
# Cytochrome P450 3A4 (Homo sapiens), sequence (P08684 whole entry, looked up): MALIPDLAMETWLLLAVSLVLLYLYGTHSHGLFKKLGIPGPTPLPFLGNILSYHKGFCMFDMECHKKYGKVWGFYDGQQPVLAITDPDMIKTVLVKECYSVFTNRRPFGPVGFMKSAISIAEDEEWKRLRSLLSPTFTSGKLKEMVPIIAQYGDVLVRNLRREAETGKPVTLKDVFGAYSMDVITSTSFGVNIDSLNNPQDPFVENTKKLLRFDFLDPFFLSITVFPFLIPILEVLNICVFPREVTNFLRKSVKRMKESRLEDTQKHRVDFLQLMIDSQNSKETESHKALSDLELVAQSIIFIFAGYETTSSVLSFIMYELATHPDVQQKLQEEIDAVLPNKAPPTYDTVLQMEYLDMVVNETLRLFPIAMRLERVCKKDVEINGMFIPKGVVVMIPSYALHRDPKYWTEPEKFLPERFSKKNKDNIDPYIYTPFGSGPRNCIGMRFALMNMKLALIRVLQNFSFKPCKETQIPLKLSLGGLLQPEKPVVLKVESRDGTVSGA
# Procedure, shortened: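 Luminescent readout of luciferin produced by CYP3A4 (20 nM) dealkylation of Luciferin-PPXE, 25 uM (its KM). NADPH-driven reaction ran 60 min at RT after 10 min compound preincubation; data scaled to 57 uM ketoconazole as 100% inhibition.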
# [19] = biological target: Glucocorticoid receptor (Homo sapiens) (UniProt P04150); experiment: qHTS assay for small molecule antagonists of glucocorticoid receptor signaling (AID 588533; active means well fitted inhibition curve with a large enough effect in the signal ratio, with a control signal flat, not every such curve was filed as active; the % refers to the signal ratio;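 further: cells stimulated with 2 nM dexamethasone as agonist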)
# Glucocorticoid receptor (Homo sapiens), sequence (P04150 whole entry, looked up): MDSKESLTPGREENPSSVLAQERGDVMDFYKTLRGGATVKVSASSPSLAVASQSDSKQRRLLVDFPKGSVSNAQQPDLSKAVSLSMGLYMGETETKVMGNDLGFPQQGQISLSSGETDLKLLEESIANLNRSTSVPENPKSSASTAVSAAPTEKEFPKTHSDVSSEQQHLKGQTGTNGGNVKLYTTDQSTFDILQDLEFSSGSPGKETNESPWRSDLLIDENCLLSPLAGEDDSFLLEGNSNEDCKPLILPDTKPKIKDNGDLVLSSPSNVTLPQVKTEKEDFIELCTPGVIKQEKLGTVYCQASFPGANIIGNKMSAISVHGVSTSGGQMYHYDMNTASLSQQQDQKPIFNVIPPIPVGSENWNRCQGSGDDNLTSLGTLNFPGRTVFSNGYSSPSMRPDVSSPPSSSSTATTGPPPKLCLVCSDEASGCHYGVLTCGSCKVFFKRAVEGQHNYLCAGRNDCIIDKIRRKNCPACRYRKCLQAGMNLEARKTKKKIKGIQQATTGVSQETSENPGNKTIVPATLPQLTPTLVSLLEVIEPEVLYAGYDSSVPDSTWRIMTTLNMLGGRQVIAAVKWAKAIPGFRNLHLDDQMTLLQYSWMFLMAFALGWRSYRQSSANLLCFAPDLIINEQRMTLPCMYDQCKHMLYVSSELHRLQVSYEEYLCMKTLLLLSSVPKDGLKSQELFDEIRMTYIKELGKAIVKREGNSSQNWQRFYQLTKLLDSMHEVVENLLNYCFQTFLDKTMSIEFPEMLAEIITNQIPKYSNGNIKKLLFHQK
# Procedure, shortened: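 Antagonist-mode qHTS: compound titrations added to GRE-bla HeLa cells, then dexamethasone 2 nM final; 18 h, 37 C. CCF4 FRET fluorescence normalized to dexamethasone and DMSO; IC50 from Hill fit.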
# [20] = qHTS assay for small molecule antagonists of the retinoid-related orphan receptor gamma (ROR-gamma) signaling pathway - cell viability counter screen (AID 720652; active means well fitted curve in the direction sought with a large enough effect in the repeat runs; an effect the other way counts as inactive or inconclusive;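 further: CHO reporter cells with doxycycline-induced ROR-gamma expression; series mostly up to about 92 µM; compound exposure lasted 16 hr before ATP read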)
# Procedure, shortened: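 Cytotoxicity counter screen: intracellular ATP (CellTiter-Glo luminescence) measured in the doxycycline-induced CHO RORE-luciferase reporter line after 16 hr compound exposure at 37 C, 5% CO2.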
SMILES,Potency [1],Potency [2],Potency [3],Potency [4],Potency [5],Potency [6],outcome [7],outcome [8],outcome [9],Potency [10],activation [11],Potency [12],activation [13],Potency [14],max response [15],outcome [16],outcome [17],Potency [18],Potency [19],Potency [20]
CN=C=S,inactive,inactive,inactive,inactive,inactive,20 µM (active),inactive,inactive,inactive,inactive,-0.537% and -2.4%,inactive,0.215% and 0.204%,inactive,1.38% and 4.99%,inactive,–,–,–,–
BrCCBr,–,inactive,inactive,inactive,inactive,inactive,inactive,inactive,inactive,inactive,-3.11% and 0.969%,inactive,-1.12% and 0.568%,inactive,2.8% and -1.13%,inactive,inactive,inactive,inactive,inactive
C=C(Cl)Cl,inactive,inactive,inactive,inactive,inactive,inactive,inactive,–,–,inactive,-1.18%,inactive,–,inactive,-3.03%,inactive,inactive,inactive,–,inactive
CCCCCCCC(=O)Cl,inactive,inactive,inactive,inactive,inactive,inactive,inactive,–,–,inactive,-1.82%,inactive,-0.601%,inactive,5.82%,inactive,–,inactive,inactive,inactive
N#CCCCl,inactive,inactive,inactive,inactive,–,–,–,inactive,inactive,inactive,-0.742% and -1.01%,inactive,–,inactive,-4.29% and -2.84%,inactive,inactive,inactive,inactive,inactive
O=[N+]([O-])c1ccc(Cl)c(Cl)c1,inactive,inactive,inactive,–,inactive,inactive,inactive,inactive,inactive,inactive,–,inactive,0.165%,inactive,0.633%,inactive,inactive,inactive,inactive,inactive
